Out of some 420,000 compounds screened, about 540 (0.13%) were called active. The list comes from a sample in which actives are over-represented; it also holds similar structures and randomly drawn compounds. Values without a mark were called inactive. No stated cut-off is given here; in the data, active means activity change below about -50%; inconclusive means mostly about -30% to -49%; inactive means weaker than that.
target: Phosphatidylinositol 4-kinase type 2-alpha (Homo sapiens) (UniProt Q9BTU6); assay: qHTS for small molecular inhibitors of PI4K2A; details: purified PI4K2A, ADP-Glo luminescence, 1 h; at 76.9 µM, hits give low values;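 further: -100% = wells without enzyme as full effect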
Excerpt: The phosphatidylinositol 4-phosphate (PI4P) is emerging as a key regulator of lipid transfer in ER-membrane contact sites. The four different phosphatidylinositol 4-kinase (PI4K) enzymes generate PI4P in different membrane compartments supporting distinct cellular processes many of which are crucial for the maintenance of cellular integrity but also hijacked by intracellular pathogens. The goal of this screening project is to search for small molecular inhibitors of PI4K2A based on a high throughput screening strategy.The ADP-Glo assay was used as a starting point to develop a miniaturized version for HTS applications. To implement the HTS screen, the PI4K ADP-Glotrade mark Kinase assay (Promega, V9102) was miniaturized for the 1536-well format used at NCGC.
For the robotic screening, the ADP-Glo assay using the ADP-Glotrade mark Kinase Assay kit from Promega was miniaturized and optimized on 1536-well white solid bottom plates (Greiner Bio-one). The substrate, 1.2 mM PI, prepared in the assay buffer (40mM Tris pH7.5, 20mM MgCl2, 1mM EGTA, 0.4% Triton X-100, 0.5mM DTT, 0.5mg/ml BSA) and PI4K2A enzyme, diluted also in the assay buffer to 4ug/mL, were dispensed onto the plates in equal volumes (1microl/well), pinned with 23 nL/well tested compounds or control followed by dispensation of 1microl/well 300microM ATP. The plates were incubated for one hour. Then, 2 µL/well of ADP-Glo reagent was added and incubated for 40 minutes. Next, 4microL/well of Kinase Detection Buffer was added to the plates and incubated for additional 40 minutes. All incubation steps were performed at ambient temperature. The resulting luminescence signal was measured on Viewlux plate reader (PerkinElmer). Adenosine, a partial non-specific inhibitor, was used as a positive control at 100microM final concentration to assess the assay's quality and plate-to-plate reproducibility. We also used "no enzyme" control to gauge the assay's maximal potential inhibition (IC100).

Chain of Phosphatidylinositol 4-kinase type 2-alpha (Homo sapiens) (Q9BTU6 whole entry, looked up): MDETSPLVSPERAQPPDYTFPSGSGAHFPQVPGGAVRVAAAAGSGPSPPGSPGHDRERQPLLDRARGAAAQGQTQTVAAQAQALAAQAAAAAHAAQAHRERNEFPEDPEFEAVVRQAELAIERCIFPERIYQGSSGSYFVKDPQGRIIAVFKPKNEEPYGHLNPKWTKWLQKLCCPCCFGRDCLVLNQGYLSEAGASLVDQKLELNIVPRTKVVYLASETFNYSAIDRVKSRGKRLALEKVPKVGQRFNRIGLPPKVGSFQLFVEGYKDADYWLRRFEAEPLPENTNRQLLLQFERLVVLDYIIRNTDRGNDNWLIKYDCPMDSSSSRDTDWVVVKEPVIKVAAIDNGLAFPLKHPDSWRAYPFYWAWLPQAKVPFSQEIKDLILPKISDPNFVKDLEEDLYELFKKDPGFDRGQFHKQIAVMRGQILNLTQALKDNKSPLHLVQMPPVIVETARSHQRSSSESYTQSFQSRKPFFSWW

With `O=C(Nc1ccccc1)c1ccc2c(c1)OCCCO2` as the compound, how does the activity change, negative = inhibition read?
The activity change, negative = inhibition was -52.6% (active).

`CCOC(=O)c1ccc(N2C(=O)c3[nH]nc(-c4ccccc4)c3C2c2ccc(C(C)C)cc2)cc1` (stereo not drawn) was tested. Which activity change, negative = inhibition did it give?
Its activity change, negative = inhibition is 4.25%.

With `COc1ccc(-c2onc(C)c2C)cc1S(=O)(=O)NCCc1ccccc1` as the compound, how does the activity change, negative = inhibition read?
The activity change, negative = inhibition was 0.384%.

Which activity change, negative = inhibition does the source give for `Cn1c(-c2ccco2)nc2cc3ccccc3cc21` here?
Its activity change, negative = inhibition is -59.4% (active).

With `CCCOC(=O)c1c(NC(=O)c2cc3nc(-c4ccc(OC)cc4)cc(C(F)(F)F)n3n2)sc2c1CCCC2` as the compound, how does the activity change, negative = inhibition read?
Its activity change, negative = inhibition is -1.38%.

For `CC(=O)c1ccc(NC(=O)COc2ccccc2-c2nc(-c3ccccc3)no2)cc1`, which activity change, negative = inhibition is on record?
The activity change, negative = inhibition was -0.609%.

How did the activity change, negative = inhibition turn out when `CC(=O)/C(C)=N/O` was run?
Its activity change, negative = inhibition is -0.649%.

`CCOC(=O)c1ccc(NC(=O)Cn2cc(S(=O)(=O)Cc3ccccc3F)c3ccccc32)cc1` was tested. Which activity change, negative = inhibition did it give?
The activity change, negative = inhibition was -0.867%.

With `CCCCN(C)CCCNC(=O)CN1N=C(c2ccc(OC)cc2)CCC1=O` as the compound, how does the activity change, negative = inhibition read?
Its activity change, negative = inhibition is -1.59%.

`CCCCOc1ccc(C(=O)N2CC(=O)Nc3ccc(Br)cc3C2c2ccc(F)cc2)cc1` (stereo not drawn) was tested. Which activity change, negative = inhibition did it give?
Its activity change, negative = inhibition is 0.252%.

With `COc1cccc(NC(=O)CN2C(=O)c3ccccc3Sc3ncccc32)c1` as the compound, how does the activity change, negative = inhibition read?
Its activity change, negative = inhibition is 0.541%.

How did the activity change, negative = inhibition turn out when `Cc1cc(NS(=O)(=O)c2ccc3oc(=O)c4ncn(C)c4c3c2)ccc1Br` was run?
The activity change, negative = inhibition was 3.97%.

How did the activity change, negative = inhibition turn out when `COc1ccc(CNC(=O)c2cc3cccc(OC)c3oc2=O)cc1` was run?
The activity change, negative = inhibition was 3.69%.

How did the activity change, negative = inhibition turn out when `CSc1ccccc1-c1nnc(NC(=O)c2ccc3c(c2)OCCO3)o1` was run?
The activity change, negative = inhibition was 3.71%.

For `CCc1ccc(NC(=O)CCS(=O)(=O)c2cc3c(cc2Cl)NC(=O)CO3)cc1`, which activity change, negative = inhibition is on record?
The activity change, negative = inhibition was 0.699%.

How did the activity change, negative = inhibition turn out when `Nc1ncnc2c1cnn2C1CC(O)C(CO)O1` (stereo not drawn) was run?
The activity change, negative = inhibition was -25.1%.

For `O=C(c1ccc2c(c1)N(Cc1ccccc1)C(=O)c1ccccc1S2(=O)=O)N1CCC(Cc2ccccc2)CC1`, which activity change, negative = inhibition is on record?
The activity change, negative = inhibition was -3.09%.

`COc1ccc(-c2cc(=O)oc3cc(OCC(=O)N[C@@H](Cc4c[nH]c5ccccc45)C(=O)O)ccc23)cc1` was tested. Which activity change, negative = inhibition did it give?
Its activity change, negative = inhibition is -51.9% (active).

`CCc1ccc(CN(Cc2ccco2)C(=O)COc2ccc(Cl)c(C)c2)cc1` was tested. Which activity change, negative = inhibition did it give?
The activity change, negative = inhibition was -7.93%.

Which activity change, negative = inhibition does the source give for `CC(=O)Nc1ccc(NC(=O)c2cc3sccc3n2Cc2ccc(F)cc2)cc1` here?
The activity change, negative = inhibition was -0.493%.

For `CCc1ccc(/C=N/NC(=O)c2nnn(-c3nonc3N)c2CN2CCc3ccccc32)cc1`, which activity change, negative = inhibition is on record?
The activity change, negative = inhibition was 2.23%.

`CSc1ccccc1N1CCN(CCCCCC(=O)NC2CCCc3ccccc32)CC1` (stereo not drawn) was tested. Which activity change, negative = inhibition did it give?
Its activity change, negative = inhibition is 3.17%.

Which activity change, negative = inhibition does the source give for `CCCCOCCOC(=O)c1cccnc1` here?
The activity change, negative = inhibition was 0.377%.

Which activity change, negative = inhibition does the source give for `COc1cc(OC)c(OC)cc1/C=C/c1nc2cc3ccccc3cc2c(=O)n1-c1ccc(F)c(Cl)c1` here?
The activity change, negative = inhibition was 1.51%.

For `O=c1nc(N/N=C/c2ccco2)cn[nH]1`, which activity change, negative = inhibition is on record?
Its activity change, negative = inhibition is -22.5%.

`CCOc1ccc(NC(=O)N(CC(C)C)CC(C)C)cc1` was tested. Which activity change, negative = inhibition did it give?
Its activity change, negative = inhibition is 7.41%.

With `O=C(CC1Oc2ccccc2NC1=O)NCc1ccc(F)cc1` (stereo not drawn) as the compound, how does the activity change, negative = inhibition read?
Its activity change, negative = inhibition is -3.94%.

How did the activity change, negative = inhibition turn out when `O=C(OCC(O)CO)c1ccccc1Nc1ccnc2c(C(F)(F)F)cccc12` (stereo not drawn) was run?
The activity change, negative = inhibition was 0.766%.

How did the activity change, negative = inhibition turn out when `Nc1[nH][nH]c(=O)c1N=Nc1ccc2c(c1)OCO2` was run?
Its activity change, negative = inhibition is -6.7%.

For `COc1ccc(-c2nnc(SCC(=O)Nc3ccc(C(C)C)cc3)nc2-c2ccc(OC)c(OC)c2)cc1OC`, which activity change, negative = inhibition is on record?
Its activity change, negative = inhibition is 0.608%.

How did the activity change, negative = inhibition turn out when `CCOCCCn1c(SCC(=O)Nc2ccc(CC)cc2)nc2ccccc2c1=O` was run?
Its activity change, negative = inhibition is 2.57%.

With `CC(=O)c1ccc(NC(=O)c2nc3nc(C)cc(C(F)F)n3n2)cc1` as the compound, how does the activity change, negative = inhibition read?
Its activity change, negative = inhibition is 0.438%.

For `COc1ccc(Nc2ncc(C(=O)Nc3cc(C)ccc3OC)c3ccccc23)cc1`, which activity change, negative = inhibition is on record?
Its activity change, negative = inhibition is 2.21%.

For `NNC(=O)c1cnn(-c2ccccc2)c1C(F)(F)F`, which activity change, negative = inhibition is on record?
The activity change, negative = inhibition was 3.06%.

How did the activity change, negative = inhibition turn out when `Cn1c(=O)c2c(-c3ccccc3Br)n(Cc3ccccc3)cc2n(C)c1=O` was run?
The activity change, negative = inhibition was -1.93%.

How did the activity change, negative = inhibition turn out when `O=C(Nc1ccc(Br)cc1)c1ccc(Br)c(S(=O)(=O)NCc2ccccc2)c1` was run?
The activity change, negative = inhibition was -0.252%.

`COc1ccc(C2=NC3(CCCCC3)N(CC(=O)Nc3ccc(C(C)C)cc3)C2=O)cc1` was tested. Which activity change, negative = inhibition did it give?
Its activity change, negative = inhibition is -3.85%.

With `CCOC(=O)c1c(C)[nH]c(C)c1S(=O)(=O)N1CCC(C(=O)Nc2ccc(C)c(Cl)c2)CC1` as the compound, how does the activity change, negative = inhibition read?
The activity change, negative = inhibition was 0.586%.

How did the activity change, negative = inhibition turn out when `CC(=O)c1c(C)n(S(=O)(=O)c2ccc(Cl)cc2)c2ccc(NS(=O)(=O)c3ccc(Cl)cc3)cc12` was run?
The activity change, negative = inhibition was 2.95%.

`CN(C)c1cc2c(Nc3ccc4c(cnn4Cc4ccccc4)c3)ncnc2cn1` was tested. Which activity change, negative = inhibition did it give?
The activity change, negative = inhibition was -9.09%.

With `CC(C)C[C@H](NC(=O)[C@H](O)[C@H](N)Cc1ccccc1)C(=O)O` as the compound, how does the activity change, negative = inhibition read?
Its activity change, negative = inhibition is -0.0848%.

With `Cc1ccc(S(=O)(=O)c2cn(Cc3ccccc3)c3cc(N4CCCC4)c(F)cc3c2=O)c(C)c1` as the compound, how does the activity change, negative = inhibition read?
Its activity change, negative = inhibition is 2.36%.

With `CO[C@]1(NC(=O)CSC(F)F)C(=O)N2C(C(=O)O)=C(CSc3nnnn3CCO)CO[C@H]21` as the compound, how does the activity change, negative = inhibition read?
Its activity change, negative = inhibition is -0.764%.

Which activity change, negative = inhibition does the source give for `CCOc1ccc(NC(=O)c2ccc(NC(=O)COC(=O)c3ccc(NC(=O)CC#N)cc3)cc2)cc1` here?
Its activity change, negative = inhibition is -84.7% (active).

Which activity change, negative = inhibition does the source give for `Cc1[nH][nH]c(=O)c1C(c1ccc2c(c1)OCO2)c1c(C)[nH][nH]c1=O` here?
The activity change, negative = inhibition was -66.9% (active).

With `Cc1cc(C)c(NC(=O)CN2C(=O)c3cccnc3Oc3ccc(Cl)cc32)c(C)c1` as the compound, how does the activity change, negative = inhibition read?
Its activity change, negative = inhibition is -3.1%.

For `Cc1n[nH]c(=O)nc1N/N=C/c1cccs1`, which activity change, negative = inhibition is on record?
Its activity change, negative = inhibition is -51.8% (active).

For `O=S(=O)(NCCc1nnc2ccc(SCc3ccc(Cl)cc3Cl)nn12)c1ccccc1`, which activity change, negative = inhibition is on record?
Its activity change, negative = inhibition is 1.68%.

How did the activity change, negative = inhibition turn out when `COc1ccc(C2CC(=O)Nc3c2c(=O)nc2c(C)cccn32)cc1OC` (stereo not drawn) was run?
Its activity change, negative = inhibition is -1.68%.

With `O=C(OCc1ccccc1)c1ccc(O)cc1` as the compound, how does the activity change, negative = inhibition read?
Its activity change, negative = inhibition is -0.636%.

With `COc1ccc(-c2cc(C(=O)NC(Cc3c[nH]c4ccccc34)C(=O)O)c(C)o2)cc1OC` (stereo not drawn) as the compound, how does the activity change, negative = inhibition read?
The activity change, negative = inhibition was -4.82%.

`Nc1ccc2c3c(cccc13)C(=O)NC2=O` was tested. Which activity change, negative = inhibition did it give?
Its activity change, negative = inhibition is -1.25%.

`Cc1ccc(Oc2c(C(F)(F)F)oc3c(CN4CCCCC4)c(O)ccc3c2=O)cc1` was tested. Which activity change, negative = inhibition did it give?
Its activity change, negative = inhibition is -2.18%.

Reference: PubChem BioAssay AID1346378 (National Center for Advancing Translational Sciences (NCATS), 2018)
